Laboratory results taken from PubChem BioAssay.
The source made the active and inactive calls.

Assays:
Albumin (Bos taurus) = Albumin (Bos taurus) (UniProt P02769); assay: compounds binding labelled BSA control protein – biochemical, small-molecule microarray, Alexa647 label, 635/667 nm fluorescence, artefact control for SMM control protein annotation, profiling panel (AID 1118); details: BSA-A647 binding, fluorescence 635 nm, higher = more signal;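 also: score merges 667 nm emission intensity and signal-to-noise per printed compound spot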
Albumin (Bos taurus), sequence (P02769 whole entry, looked up): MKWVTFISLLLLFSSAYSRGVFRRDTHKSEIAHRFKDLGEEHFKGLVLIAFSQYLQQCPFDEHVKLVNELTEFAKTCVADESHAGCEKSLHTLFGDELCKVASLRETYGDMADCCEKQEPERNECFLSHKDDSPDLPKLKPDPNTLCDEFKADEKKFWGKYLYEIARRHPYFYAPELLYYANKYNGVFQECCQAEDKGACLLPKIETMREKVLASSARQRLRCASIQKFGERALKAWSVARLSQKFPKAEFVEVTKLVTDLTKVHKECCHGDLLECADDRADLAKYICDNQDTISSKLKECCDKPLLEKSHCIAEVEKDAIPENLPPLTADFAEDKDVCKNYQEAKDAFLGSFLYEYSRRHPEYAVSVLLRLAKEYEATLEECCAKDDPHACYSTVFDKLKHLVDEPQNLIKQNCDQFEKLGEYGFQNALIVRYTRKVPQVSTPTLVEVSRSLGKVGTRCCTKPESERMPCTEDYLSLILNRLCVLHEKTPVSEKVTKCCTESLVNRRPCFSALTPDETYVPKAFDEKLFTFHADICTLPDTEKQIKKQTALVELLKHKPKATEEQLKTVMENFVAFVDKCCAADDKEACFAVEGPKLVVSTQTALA

[1] = probe aXIP binding to arrayed compounds – biochemical, NeuroSMM set, 635/667 nm fluorescence, primary screen (AID 1119); details: small-molecule microarray, higher = more signal, called active from +8 up or from −8 down;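 also: probe is the protein aXip251-270 applied at 1 µg/mL to compound-printed slides; binding of probe to printed compounds measured as 667 nm fluorescence plus signal to noise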
[2] = probe aNOTCH3 binding on compound microarray – biochemical, small-molecule microarray, 635/667 nm fluorescence, primary screen (AID 1120); details: higher = more signal;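 also: probe is a biotin-tagged antibody raised against NOTCH3 rather than NOTCH3 protein; score merges spot fluorescence near 667 nm with spot signal to noise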
[3] = probe aNOTCH2 binding on compound microarray – biochemical, small-molecule microarray, 635/667 nm fluorescence, primary screen (AID 1121); details: higher = more signal;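 also: score merges feature fluorescence read at 667 nm with its signal to noise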
[4] = biological target: Carbonic anhydrase 2 (Homo sapiens) (UniProt P00918); assay: compounds binding carbonic anhydrase 2 – biochemical, small-molecule microarray, Alexa647-labelled CAII, profiling panel (AID 1122); details: CAII-A647 binding fluorescence, higher = more signal
[5] = COS7 lysate on small-molecule microarray, probe aHis, 635 nm (AID 1123); details: COS7 cell lysate, fluorescence, higher = more signal;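 also: z-score combines 667nm fluorescence intensity with signal-to-noise per printed compound spot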
[6] = probe aLAP1 signal on lysate-treated microarray – cell lysate, small-molecule microarray, COS7 lysate, primary screen (AID 1124); details: probe aLAP1, fluorescence, higher = more signal;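 also: lysate comes from COS7 cells expressing LAP1 and is applied at 0.3 µg/mL; score merges spot fluorescence near 667 nm with signal-to-noise over triplicate slides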
Sam68 (KHDRBS1) = assay: compounds binding KHDRBS1 protein – biochemical, small-molecule microarray, 635 nm fluorescence, primary screen (AID 1125); details: higher = more signal;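 also: score merges 667 nm channel intensity with signal to noise over triplicate slides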
[7] = tested on: Chordin-like protein 2 (CHRDL2); assay: compounds binding chordin-like 2 – biochemical, small-molecule microarray, 635 nm fluorescence, primary screen (AID 1126); details: fluorescence 635 nm, higher = more signal;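 also: printed compound slides probed with Chrdl2 protein at 4 µg/mL for 1 h at 4 C; score merges 667 nm emission intensity with signal to noise over three replicate slides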
[8] = biological target: Concanavalin-A (Canavalia ensiformis) (UniProt P02866); assay: compounds binding concanavalin A lectin – biochemical, small-molecule microarray, Alexa647 label, 635 nm, artefact control for SMM control protein annotation, primary screen (AID 1127); details: ConA-A647 binding fluorescence, higher = more signal;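 also: z combines 667 nm emission intensity with signal-to-noise across three replicate slides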
Concanavalin-A (Canavalia ensiformis), sequence (P02866 whole entry, looked up): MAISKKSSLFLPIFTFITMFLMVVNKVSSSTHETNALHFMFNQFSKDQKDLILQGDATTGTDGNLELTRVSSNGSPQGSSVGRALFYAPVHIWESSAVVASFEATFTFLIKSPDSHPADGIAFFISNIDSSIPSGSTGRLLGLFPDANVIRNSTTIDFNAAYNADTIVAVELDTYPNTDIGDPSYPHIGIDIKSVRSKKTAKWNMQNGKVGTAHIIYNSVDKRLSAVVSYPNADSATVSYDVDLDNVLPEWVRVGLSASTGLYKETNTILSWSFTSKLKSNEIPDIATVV

[9] = compounds binding Alexa647 anti-His antibody – biochemical, small-molecule microarray, 635 nm fluorescence, artefact control for SMM control protein annotation, primary screen (AID 1128); details: higher = more signal;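 also: score merges feature fluorescence with signal-to-noise for each printed compound spot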
[10] = tested on: Human papillomavirus type 1a E7 protein (residues 1-88); assay: HPV1a E7 small-molecule binders, primary screen, biochemical, small-molecule microarray, residues 1-88, 635 nm (AID 1129); details: small-molecule microarray binding, fluorescence 635 nm; higher = more signal
[11] = biological target: Focal adhesion kinase 1 (Homo sapiens) (UniProt Q05397); assay: PTK2 protein binding on printed compound slides – biochemical, small-molecule microarray, 635/667 nm fluorescence, BSA, DTT, primary screen (AID 1130); details: 635 nm fluorescence, higher = more signal;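 also: composite of spot emission at 667 nm and signal to noise over triplicate slides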
Focal adhesion kinase 1 (Homo sapiens), sequence (Q05397 whole entry, looked up): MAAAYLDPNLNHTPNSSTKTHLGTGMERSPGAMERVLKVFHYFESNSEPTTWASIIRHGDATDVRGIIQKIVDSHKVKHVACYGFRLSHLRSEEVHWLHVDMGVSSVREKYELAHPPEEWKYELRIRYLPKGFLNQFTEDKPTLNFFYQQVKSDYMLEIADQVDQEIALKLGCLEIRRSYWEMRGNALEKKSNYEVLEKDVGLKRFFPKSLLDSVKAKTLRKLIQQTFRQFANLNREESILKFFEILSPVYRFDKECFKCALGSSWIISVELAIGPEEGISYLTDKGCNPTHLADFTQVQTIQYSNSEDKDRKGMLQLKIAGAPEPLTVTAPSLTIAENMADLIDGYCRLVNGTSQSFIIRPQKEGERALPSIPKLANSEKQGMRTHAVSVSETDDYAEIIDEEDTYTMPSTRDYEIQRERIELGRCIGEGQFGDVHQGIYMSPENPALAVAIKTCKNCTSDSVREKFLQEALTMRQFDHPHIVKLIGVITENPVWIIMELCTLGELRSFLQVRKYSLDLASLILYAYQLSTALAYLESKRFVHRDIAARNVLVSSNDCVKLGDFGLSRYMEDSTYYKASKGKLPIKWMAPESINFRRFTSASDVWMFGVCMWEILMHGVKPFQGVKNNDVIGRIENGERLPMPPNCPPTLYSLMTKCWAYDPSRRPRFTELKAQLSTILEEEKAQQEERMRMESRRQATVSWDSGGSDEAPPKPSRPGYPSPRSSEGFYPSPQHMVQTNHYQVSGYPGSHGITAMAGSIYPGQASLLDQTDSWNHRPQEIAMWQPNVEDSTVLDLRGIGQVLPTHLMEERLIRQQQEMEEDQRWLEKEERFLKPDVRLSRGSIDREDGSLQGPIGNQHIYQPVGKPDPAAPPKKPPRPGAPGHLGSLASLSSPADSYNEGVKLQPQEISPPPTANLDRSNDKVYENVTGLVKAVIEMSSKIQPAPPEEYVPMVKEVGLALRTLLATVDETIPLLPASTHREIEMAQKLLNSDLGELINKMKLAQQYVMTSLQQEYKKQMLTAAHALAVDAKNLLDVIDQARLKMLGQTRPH

[12] = tested on: Fibrinogen (Alexa647-labelled); assay: Alexa647-fibrinogen binding to printed small molecules – biochemical, small-molecule microarray, 635/667 nm fluorescence, artefact control for SMM control-protein annotation, profiling panel (AID 1131); details: fibrinogen-A647 binding fluorescence, higher = more signal;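 also: z-score merges 667 nm fluorescence with per-spot signal-to-noise over triplicate slides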
[13] = biological target: Follistatin (Homo sapiens) (UniProt P19883); assay: FST protein binding to printed compounds – biochemical, small-molecule microarray, 635/667 nm fluorescence, primary screen (AID 1132); details: 635 nm fluorescence, higher = more signal
Follistatin (Homo sapiens), sequence (P19883 whole entry, looked up): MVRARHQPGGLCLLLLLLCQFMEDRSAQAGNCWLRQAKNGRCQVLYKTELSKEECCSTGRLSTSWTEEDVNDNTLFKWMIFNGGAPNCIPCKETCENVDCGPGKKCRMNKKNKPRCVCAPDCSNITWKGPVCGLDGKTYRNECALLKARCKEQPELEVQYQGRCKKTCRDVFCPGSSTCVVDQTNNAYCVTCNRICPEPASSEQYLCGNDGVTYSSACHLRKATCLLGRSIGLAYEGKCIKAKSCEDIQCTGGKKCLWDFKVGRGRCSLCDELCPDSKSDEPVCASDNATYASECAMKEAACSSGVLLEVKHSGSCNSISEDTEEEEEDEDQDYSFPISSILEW

[14] = biological target: Fibroblast growth factor 2 (Homo sapiens) (UniProt P09038); assay: basic fibroblast growth factor binding to printed compounds – biochemical, small-molecule microarray, 635/667 nm fluorescence, primary screen (AID 1133); details: FGF2, fluorescence 635/667, higher = more signal
Fibroblast growth factor 2 (Homo sapiens), sequence (P09038 whole entry, looked up): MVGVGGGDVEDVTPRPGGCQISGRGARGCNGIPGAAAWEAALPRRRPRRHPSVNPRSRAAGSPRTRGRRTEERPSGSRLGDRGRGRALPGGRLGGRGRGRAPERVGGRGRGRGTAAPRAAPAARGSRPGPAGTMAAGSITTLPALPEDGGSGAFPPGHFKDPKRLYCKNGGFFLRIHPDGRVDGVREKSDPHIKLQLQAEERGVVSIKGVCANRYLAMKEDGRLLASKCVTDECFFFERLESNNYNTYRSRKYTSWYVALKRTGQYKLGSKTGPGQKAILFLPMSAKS

[15] = JC-1 mitochondrial potential readout, lung cancer cells – cell-based, A549, JC-1 fluorescence, basal, 24 h, 100 nL, profiling panel (AID 1138); details: higher = more signal;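 also: A549 lung adenocarcinoma cells under basal conditions with no added stimulus; test concentration not given here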
Lefty1 = Lefty1 protein binding to printed compounds – biochemical, small-molecule microarray, 635/667 nm fluorescence, primary screen (AID 1139); details: fluorescence 635/667, higher = more signal
[16] = tested on: wheat germ agglutinin (Triticum aestivum), Alexa647-labelled; assay: Alexa647-WGA lectin binding to printed small molecules – biochemical, small-molecule microarray, 635/667 nm fluorescence, artefact control for SMM control-protein annotation, profiling panel (AID 1140); details: WGA-A647 binding, 635 nm fluorescence, higher = more signal;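 also: score merges 667 nm feature emission with signal to noise over triplicate slides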
[17] = biological target: Luciferin 4-monooxygenase (Photinus pyralis) (UniProt P08659); assay: inhibition of purified Photinus pyralis luciferase – biochemical, luminescence, purified enzyme, 2006 set, primary screen (AID 1141); details: purified firefly luciferase, SteadyGlo luminescence, 30 min; higher = more signal, called active from +8 up or from −8 down;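 also: cell-free assay with purified firefly luciferase at 100 ng per well in PBS; test concentration not given here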
Luciferin 4-monooxygenase (Photinus pyralis), sequence (P08659 whole entry, looked up): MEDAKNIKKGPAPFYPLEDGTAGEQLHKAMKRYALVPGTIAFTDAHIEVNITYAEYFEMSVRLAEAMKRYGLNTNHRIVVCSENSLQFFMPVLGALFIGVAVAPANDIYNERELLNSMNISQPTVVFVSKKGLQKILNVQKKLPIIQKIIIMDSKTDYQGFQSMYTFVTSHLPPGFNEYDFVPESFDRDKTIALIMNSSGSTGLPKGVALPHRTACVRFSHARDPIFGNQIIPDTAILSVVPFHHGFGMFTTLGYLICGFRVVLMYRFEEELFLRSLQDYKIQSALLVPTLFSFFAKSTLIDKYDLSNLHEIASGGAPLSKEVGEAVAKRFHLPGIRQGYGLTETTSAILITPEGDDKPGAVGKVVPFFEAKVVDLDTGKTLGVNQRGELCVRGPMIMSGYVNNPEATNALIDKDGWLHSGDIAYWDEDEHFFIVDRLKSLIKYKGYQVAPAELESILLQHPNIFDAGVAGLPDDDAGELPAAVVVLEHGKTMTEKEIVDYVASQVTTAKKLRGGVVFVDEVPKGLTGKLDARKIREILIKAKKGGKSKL

| Structure (SMILES) | composite z-score (Albumin (Bos taurus)) | composite Z-score [1] | composite z-score [2] | composite z-score [3] | composite z-score [4] | composite z-score [5] | composite z-score [6] | composite z-score (Sam68 (KHDRBS1)) | composite z-score [7] | composite z-score [8] | composite z-score [9] | composite z-score [10] | composite z-score [11] | composite z-score [12] | composite z-score [13] | composite z-score [14] | z-score [15] | composite z-score (Lefty1) | composite z-score [16] | z-score [17] |
| --- | --- | --- | --- | --- | --- | --- | --- | --- | --- | --- | --- | --- | --- | --- | --- | --- | --- | --- | --- | --- |
| O=C1[C@H]2[C@H]3[C@H](O)[C@H](O)CC(=NOC[C@@H](O)COCc4ccco4)[C@@H]3CC[C@H]2C(=O)N1C1CCCCC1 | 0.0451 | -0.415 (inactive) | 0.149 | -0.251 | 0.057 | -0.39 | -0.0177 | 0.827 | 1.52 | -0.421 | 0.0182 | -0.244 | -0.569 | -0.811 | 1.22 | 1.37 | -0.144 | 1.58 | -0.284 | 0.0055 (inactive) |
| CC(CCN1CCCc2nc(C)c(C)cc21)=NO[C@H](C)c1cn([C@@H]2COC[C@H]2O)nn1 | -0.392 | 0.37 (inactive) | 0.106 | -0.0741 | 0.25 | -0.205 | 0.58 | 1.32 | 0.854 | 0.351 | 0.652 | 0.793 | 1.19 | 0.704 | 0.622 | 0.743 | -0.0769 | 0.764 | 0.205 | 0.711 (inactive) |
| C#CCCCON=C1C[C@@H](O)[C@@H](O)[C@@H]2[C@@H]3C(=O)N(C[C@@H]4CCCO4)C(=O)[C@@H]3CC[C@H]12 | 0.541 | 1.11 (inactive) | -0.0662 | -0.115 | 0.239 | 0.335 | 0.142 | 0.63 | 0.249 | 0.732 | 0.185 | 0.508 | 0.235 | 0.509 | 0.669 | 0.103 | -0.544 | 0.388 | 0.0691 | 0.451 (inactive) |
| CC(C)=NO[C@H](C)c1cn([C@@H]2COC[C@H]2O)nn1 | 0.392 | -0.679 (inactive) | 0.0694 | -0.147 | 0.0793 | 0.0027 | 0.191 | 0.317 | 0.655 | 0.139 | 0.106 | 0.661 | 0.335 | 0.187 | 0.349 | 0.594 | 0.027 | 0.718 | -0.038 | 0.0821 (inactive) |
| COC(=O)[C@H](C)NC(=O)CCC1CC(OC(=O)NCc2cccc3ccccc23)CC2(CCCC(COC(=O)NCCOc3ccccc3)O2)O1 (stereo not given in full) | 0.445 | -0.0662 (inactive) | -0.0694 | -0.161 | 0.295 | 1.17 | 0.106 | 1.23 | -0.254 | 1.09 | 0.334 | 1.12 | 0.549 | 0.793 | 0.145 | -0.142 | -0.333 | 0.318 | 0.502 | 1.32 (inactive) |
